The nature of experiment [1]: Wnt pathway potentiators raising nuclear beta-catenin – imaging, WNT3A-conditioned medium, mouse C2C12, NPC library, primary screen (AID 1117326; in the data active = nuclear beta-catenin stimulation mostly above about 4.2%, no sharp cut-off; inactive = mostly below about 10%; note: reference of the scale not given here). Particulars: stronger effect = higher value.
Experiment [2] can be described thus: stimulators of insulin release from INS-1E, primary screen, cell-based, 5 mM glucose, NPC library (AID 1117329;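 active = compound raises insulin release from rat beta cells at 5 mM glucose, no numeric limit stated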; note: reference of the scale not given here). Conditions: rat INS-1E insulin secretion, at 10 µM, stronger effect = higher value.
A short description of experiment [3]: growth inhibition of GSK3B-pretreated HCT116 cells – cell-based, CellTiter-Glo, 0.2 to 20 µM (AID 1117336;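 active = compounds lowering colon cancer cell viability after pretreatment blocking the GSK3B kinase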). Particulars: HCT116 viability after GSK3B inhibitor, at 20 µM, stronger effect = higher value. In general terms: Cellular ATP, detected with luciferase, serves as a proxy for viable cell number.
Experiment [4] is described as follows: inhibition of endothelial tube formation, primary screen, imaging, VEGF stimulated, CD31 staining, tube area, NPC library (AID 1117340;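 active = compound that reduces growth-factor-driven endothelial tube area in a mixed cell culture, no cutoff stated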). Particulars: VEGF-stimulated ADSC/ECFC co-culture, at 10 µM, stronger effect = higher value.
Experiment [5] in a line: GLP1 release stimulators, primary, NCI-H716, NPC library (AID 1117341). Note: reference of the scale not given here. Conditions: NCI-H716 cells, at 10 µM, stronger effect = higher value.
Experiment [6] in a line: HCT116 colon cancer cell growth inhibition, primary screen, CellTiter-Glo luminescence, NPC library (AID 1117342;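 active = compounds that lower survival of HCT116 colon cancer cells in the luminescence readout, no numeric limit stated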). Particulars: at 20 µM (top of the series).
A short description of experiment [7]: reduced SW480 viability measured with CellTiter-Glo, NPC library, primary (AID 1117343;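 active = compounds that lower viability of the colon cancer cells in the luminescence readout, with no numeric limit stated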). Conditions: CellTiter-Glo luminescence; at 20 µM (top of the series).
The nature of experiment [8]: NPC library primary testing for decreased DLD-1 cell viability via CellTiter-Glo (AID 1117346;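 active = compounds that lower survival of DLD-1 colon cancer cells in the luminescence readout, no cutoff given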). Particulars: DLD-1 viability, CellTiter-Glo luminescence; at 20 µM (top of the series).

Consider 15 compounds from PubChem BioAssay.

The source made the active and inactive calls.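 Rule for the calls, unless noted: active = compound raises GLP1 secretion from the human gut endocrine cells, with no numeric limit stated; inactive = the rest.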

`CCOC(=O)C(c1c(O)c2ccccc2oc1=O)c1c(O)c2ccccc2oc1=O`: the nuclear beta-catenin stimulation in experiment [1] (at 10 µM) is -0.3% (inactive); in experiment [1] (stimulation, at 2 µM), -0.6%. Moreover, the insulin secretion stimulation in experiment [2] is -0.8% (inactive). The viability decrease in experiment [3] was 13% (inactive). For the same compound, the tube area decrease in experiment [4] was -8.4% (inactive). In addition, the GLP1 secretion stimulation in experiment [5] was -0.8% (inactive). Moreover, the inhibition of viability in experiment [6] is 5.5% (inactive). Moreover, the viability decrease (inhibition) in experiment [7] was -18.7% (inactive); in experiment [8], 3.4% (inactive).
For `CC(=O)C1CCOC1=O` (stereo not given), the nuclear beta-catenin stimulation in experiment [1] (at 10 µM) is -0.1% (inactive); in experiment [1] (stimulation, at 2 µM) it was 1.2%. For the same compound, the insulin secretion stimulation in experiment [2] was 3.7% (inactive). The viability decrease in experiment [3] is 13.5% (inactive). Moreover, in experiment [4], the tube area decrease is -5% (inactive). Also, the GLP1 secretion stimulation in experiment [5] was 2.7% (inactive). Besides, the inhibition of viability in experiment [6] was 16.7% (inactive). Besides, the viability decrease (inhibition) was 1.5% (inactive) in experiment [7] and 1.4% (inactive) in experiment [8].
On to `Cc1ccc([N+](=O)[O-])[c]2c1[O][Hg]2`, for which the nuclear beta-catenin stimulation in experiment [1] (at 10 µM) was 20.9% (active); in experiment [1] (stimulation, at 2 µM), 66.9%. In addition, the insulin secretion stimulation in experiment [2] is 87.1% (active). Further, in experiment [3], the viability decrease was 99.5% (active). Also, in experiment [4], the tube area decrease was 105% (active). Besides, the GLP1 secretion stimulation in experiment [5] is 64.6% (active). The inhibition of viability in experiment [6] was 100% (active). Also, the viability decrease (inhibition) in experiment [7] is 134% (active); in experiment [8] it was 103% (active).
For `CCC1(c2ccccc2)CCC(=O)NC1=O` (stereo not given), the nuclear beta-catenin stimulation in experiment [1] (at 10 µM) is 0.3% (inactive); in experiment [1] (stimulation, at 2 µM), 0.1%. Moreover, the insulin secretion stimulation in experiment [2] was -2.9% (inactive). Moreover, the viability decrease in experiment [3] is -12.8% (inactive). For the same compound, the tube area decrease in experiment [4] is -0.6% (inactive). In addition, in experiment [5], the GLP1 secretion stimulation was 2.8% (inactive). For the same compound, the inhibition of viability in experiment [6] was -2.8% (inactive). Besides, the viability decrease (inhibition) was 49.4% (inactive) in experiment [7] and 6.55% (inactive) in experiment [8].
Consider `ClCCN1CCCC1`, for which the nuclear beta-catenin stimulation was 0.7% (inactive) in experiment [1] (at 10 µM) and -0.2% in experiment [1] (stimulation, at 2 µM). The insulin secretion stimulation in experiment [2] was 4% (inactive). In experiment [3], the viability decrease was 5.1% (inactive). Besides, the tube area decrease in experiment [4] is 9.9% (inactive). Also, the GLP1 secretion stimulation in experiment [5] was -2.4% (inactive). In addition, the inhibition of viability in experiment [6] is -8.3% (inactive). Moreover, the viability decrease (inhibition) in experiment [7] was 8.7% (inactive); in experiment [8] it was 8.5% (inactive).
For the compound `CC1(C)S[C@@H]2[C@H](N)C(=O)N2[C@@H]1C(=O)O`, the nuclear beta-catenin stimulation was 0.4% (inactive) in experiment [1] (at 10 µM) and 3% in experiment [1] (stimulation, at 2 µM). For the same compound, the insulin secretion stimulation in experiment [2] is -0.3% (inactive). Moreover, the viability decrease in experiment [3] was -4.5% (inactive). Also, the tube area decrease in experiment [4] is 7.5% (inactive). In addition, the GLP1 secretion stimulation in experiment [5] was 0% (inactive). Besides, in experiment [6], the inhibition of viability is 2.1% (inactive). Besides, the figures for the viability decrease (inhibition) in experiment [7] and in experiment [8] were 6.9% (inactive) and -4.4% (inactive), respectively.
Take `O=C(O)c1ccc(=O)[nH]c1`: the nuclear beta-catenin stimulation in experiment [1] (at 10 µM) was 0.4% (inactive); in experiment [1] (stimulation, at 2 µM) it was 0.8%. In addition, the insulin secretion stimulation in experiment [2] was 2.6% (inactive). Also, in experiment [3], the viability decrease is 3.2% (inactive). In addition, in experiment [4], the tube area decrease is -2.4% (inactive). The GLP1 secretion stimulation in experiment [5] was -0.3% (inactive). In experiment [6], the inhibition of viability is 7.7% (inactive). The viability decrease (inhibition) in experiment [7] is -13.1% (inactive); in experiment [8], -3.9% (inactive).
For the compound `O=C(N[C@H]1N=C(c2ccccc2F)c2cccc3c2N(CC3)C1=O)c1cc2ccccc2[nH]1`, the nuclear beta-catenin stimulation in experiment [1] (at 10 µM) is 1.3% (inactive); in experiment [1] (stimulation, at 2 µM), 1.4%. In addition, the insulin secretion stimulation in experiment [2] was 3.5% (inactive). Moreover, the viability decrease in experiment [3] was 44.4% (inactive). In addition, the tube area decrease in experiment [4] was 8.5% (inactive). Further, the GLP1 secretion stimulation in experiment [5] is 1.8% (inactive). Moreover, in experiment [6], the inhibition of viability was 54.9% (active). In addition, the results for the viability decrease (inhibition) in experiment [7] and in experiment [8] were 56.9% (active) and 29.7% (inactive), respectively.
For the compound `C[C@]12Cc3nonc3C[C@@H]1CC[C@@H]1[C@@H]2CC[C@@]2(C)[C@H]1CC[C@]2(C)O`, the nuclear beta-catenin stimulation in experiment [1] (at 10 µM) was 2.5% (inactive); in experiment [1] (stimulation, at 2 µM), 0.4%. For the same compound, in experiment [2], the insulin secretion stimulation was -2.4% (inactive). Besides, the viability decrease in experiment [3] is 38.9% (inactive). Also, the tube area decrease in experiment [4] was 1.9% (inactive). For the same compound, in experiment [5], the GLP1 secretion stimulation is 3.3% (inactive). The inhibition of viability in experiment [6] was 1.5% (inactive). For the same compound, the viability decrease (inhibition) is 118% (active) in experiment [7] and 61% (active) in experiment [8].
As to `O=C1C(I)=CC(=C(c2cc(I)c(O)c(I)c2)c2ccccc2C(=O)O)C=C1I`, the nuclear beta-catenin stimulation was 43.7% (active) in experiment [1] (at 10 µM) and 1.8% in experiment [1] (stimulation, at 2 µM). Besides, the insulin secretion stimulation in experiment [2] is -0.1% (inactive). In addition, the viability decrease in experiment [3] is 98.7% (active). In addition, the tube area decrease in experiment [4] is 106% (active). For the same compound, the GLP1 secretion stimulation in experiment [5] was -3.3% (inactive). In addition, the inhibition of viability in experiment [6] was 99.3% (active). Besides, the viability decrease (inhibition) in experiment [7] and in experiment [8] was 100% (active) each time.
Regarding `CN1CCc2cc(Cl)c(O)cc2[C@H]2c3ccccc3CC[C@@H]21`, the nuclear beta-catenin stimulation in experiment [1] (at 10 µM) was 1.9% (inactive); in experiment [1] (stimulation, at 2 µM), 2.3%. For the same compound, the insulin secretion stimulation in experiment [2] was 20.2% (active). The viability decrease in experiment [3] is 16.1% (inactive). In addition, in experiment [4], the tube area decrease was 24.1% (inactive). In addition, the GLP1 secretion stimulation in experiment [5] is 5.5% (inactive). Also, in experiment [6], the inhibition of viability is 28.5% (inactive). Further, the viability decrease (inhibition) was 46.5% (inactive) in experiment [7] and 21.2% (inactive) in experiment [8].
Take `O=C1OC(c2ccc(O)c(S(=O)(=O)O)c2)(c2ccc(O)c(S(=O)(=O)O)c2)c2c(Br)c(Br)c(Br)c(Br)c21`: the nuclear beta-catenin stimulation is 3.3% (inactive) in experiment [1] (at 10 µM) and 4.7% in experiment [1] (stimulation, at 2 µM). Also, in experiment [2], the insulin secretion stimulation was 0.75% (inactive). Further, in experiment [3], the viability decrease is 22.6% (inactive). Further, the tube area decrease in experiment [4] is -6.3% (inactive). The GLP1 secretion stimulation in experiment [5] is 6.8% (inactive). The inhibition of viability in experiment [6] is -59% (inactive). The viability decrease (inhibition) in experiment [7] was 84.5% (active); in experiment [8], -56.3% (inactive).
`O=C(CBr)Nc1ccc(Cl)cc1C(=O)c1ccccc1F`: the nuclear beta-catenin stimulation in experiment [1] (at 10 µM) is -1.3% (inactive); in experiment [1] (stimulation, at 2 µM) it was -1%. For the same compound, in experiment [2], the insulin secretion stimulation was 18.8% (inactive). Besides, the viability decrease in experiment [3] was 84.8% (active). For the same compound, the tube area decrease in experiment [4] was 108% (active). Moreover, the GLP1 secretion stimulation in experiment [5] is 21.4% (active). Besides, in experiment [6], the inhibition of viability was 57.5% (active). The figures for the viability decrease (inhibition) in experiment [7] and in experiment [8] were 95.3% (active) and 64.7% (active), respectively.
Consider `Nc1ccccc1C(=O)O`, for which the nuclear beta-catenin stimulation in experiment [1] (at 10 µM) was 1.8% (inactive); in experiment [1] (stimulation, at 2 µM) it was 1.3%. Besides, in experiment [2], the insulin secretion stimulation was 0.9% (inactive). In experiment [3], the viability decrease is -0.1% (inactive). For the same compound, the tube area decrease in experiment [4] is -2.6% (inactive). Also, the GLP1 secretion stimulation in experiment [5] was 1.1% (inactive). In addition, the inhibition of viability in experiment [6] is 6.4% (inactive). Further, the values for the viability decrease (inhibition) in experiment [7] and in experiment [8] were 11.5% (inactive) and -8.85% (inactive), respectively.
With `CCS(=O)(=O)C(C)(C)S(=O)(=O)CC`, the nuclear beta-catenin stimulation in experiment [1] (at 10 µM) was -0.7% (inactive); in experiment [1] (stimulation, at 2 µM) it was 1.4%. In experiment [2], the insulin secretion stimulation is -0.1% (inactive). For the same compound, the viability decrease in experiment [3] was 2.1% (inactive). For the same compound, the tube area decrease in experiment [4] is -6.6% (inactive). For the same compound, the GLP1 secretion stimulation in experiment [5] was -1.4% (inactive). Further, in experiment [6], the inhibition of viability is -17.9% (inactive). The viability decrease (inhibition) in experiment [7] was -3.1% (inactive); in experiment [8], -0.85% (inactive).
